# High-throughput results (PubChem BioAssay)
# Only some compounds are listed: those with a hit (about 1.4% of all), similar ones and a draw of the others.
# APOBEC3A inh – APOBEC3A ssDNA deaminase inhibitors, primary screen, selectivity assay for APOBEC3G inhibitor project, biochemical, FAM/TAMRA oligo cleavage fluorescence; DNA dC->dU-editing enzyme APOBEC-3A (Homo sapiens), P31941; recombinant A3A, FAM/TAMRA ssDNA deamination fluorescence; AID 493011, 2011; inhibition, % at 20 µM; actives 0.41% (n = 330,000);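 active means at least 40% inhibition at 20 µM here, with at most 30% in a related deaminase screen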;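 further: plate controls were A3A with DMSO for no effect and wells lacking A3A enzyme for full effect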
# VLA-4 inh – inhibition in human VLA-4 binding assay, primary screen, VLA-4 allosteric modulator project, MLPCN library, flow cytometry, VLA-4 expressing cells; inhibition, % (about 7 µM as worked out from the volumes in the protocol); ligand binding flow cytometry; AID 2557, 2010; actives 0.2% (n = 330,000); Integrin alpha-4 (Homo sapiens), P13612; in the data active means inhibition above about 50%
# Target sequence (P13612 whole entry, looked up): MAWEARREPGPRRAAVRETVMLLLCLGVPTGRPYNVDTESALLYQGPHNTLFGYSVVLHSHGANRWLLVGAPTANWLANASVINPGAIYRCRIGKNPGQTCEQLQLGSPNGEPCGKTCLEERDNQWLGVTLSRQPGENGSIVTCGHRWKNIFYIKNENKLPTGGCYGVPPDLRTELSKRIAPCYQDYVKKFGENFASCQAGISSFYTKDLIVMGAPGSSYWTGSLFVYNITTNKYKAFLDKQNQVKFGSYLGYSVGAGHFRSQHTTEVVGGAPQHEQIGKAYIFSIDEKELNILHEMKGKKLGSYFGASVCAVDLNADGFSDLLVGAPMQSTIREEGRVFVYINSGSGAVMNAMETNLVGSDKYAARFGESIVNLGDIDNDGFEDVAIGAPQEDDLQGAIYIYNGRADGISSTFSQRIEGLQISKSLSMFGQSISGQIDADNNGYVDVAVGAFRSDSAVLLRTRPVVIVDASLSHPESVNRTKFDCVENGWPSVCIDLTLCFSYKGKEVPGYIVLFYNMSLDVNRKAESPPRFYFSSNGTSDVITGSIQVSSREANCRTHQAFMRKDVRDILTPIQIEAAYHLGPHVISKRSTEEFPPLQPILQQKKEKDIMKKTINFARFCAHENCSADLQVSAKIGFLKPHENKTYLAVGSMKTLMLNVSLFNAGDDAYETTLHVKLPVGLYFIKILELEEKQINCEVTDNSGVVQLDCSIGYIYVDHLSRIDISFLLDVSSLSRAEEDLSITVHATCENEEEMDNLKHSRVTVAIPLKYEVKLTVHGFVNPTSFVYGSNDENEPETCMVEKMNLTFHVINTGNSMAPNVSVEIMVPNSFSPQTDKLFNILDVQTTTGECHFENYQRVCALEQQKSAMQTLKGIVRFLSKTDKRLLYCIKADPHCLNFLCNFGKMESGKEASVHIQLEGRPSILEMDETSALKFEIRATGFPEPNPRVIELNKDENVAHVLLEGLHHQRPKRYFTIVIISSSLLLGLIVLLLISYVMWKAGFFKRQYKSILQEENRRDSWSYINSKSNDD
# GRK2 aptamer HTS – compounds blocking aptamer binding on GRK2 – biochemical, human GRK2, bead flow cytometry, HTS, primary screen. Beta-adrenergic receptor kinase 1 (Homo sapiens), P25098. inhibition of aptamer binding, % at 10 µM. AID 488847, 2010. FAM-aptamer displacement from GRK2. actives 0.59% (n = 330,000);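 active means inhibition of aptamer binding above 40%, roughly 3 SD of noise, on plates passing a quality check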;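 further: median bead fluorescence of bound FAM aptamer so fluorescent compounds give negative values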
# A3G deaminase – APOBEC3G DNA deaminase inhibitors, primary screen, biochemical, fluorescence, single-stranded DNA substrate, uHTS; DNA dC->dU-editing enzyme APOBEC-3G (Homo sapiens), Q9HC16; recombinant A3G, ssDNA deamination FAM/TAMRA fluorescence; inhibition, % at 20 µM; actives 0.28% (n = 330,000); AID 493012, 2011;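 active means inhibition of at least 40% at 20 µM, with no more than 30% in the related APOBEC3A deaminase screen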;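 further: plate controls were DMSO wells with A3G for no effect and wells lacking A3G enzyme for full effect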
# GRK2 CP1 – GRK2 aptamer-displacing inhibitors, retest, confirmation, biochemical, cherry pick 1, bead flow cytometry | shares compounds with GRK2 aptamer HTS | bead-bound GRK2, FAM-aptamer displacement | aptamer displacement, % at 10 µM | actives 4% (n = 2,000);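 active means aptamer displacement above 40%, near three times the noise of non-fluorescent compounds, on plates passing quality checks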;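 further: negative values mostly reflect intrinsic compound fluorescence rather than true enhancement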
# Aptamer quench 1 – fluorescent aptamer quenching in GRK2 counter-screen dose response | Fluorescent RNA aptamer beads, flow cytometry; active compounds read high | 110 tested, under 10 active | fluorescence change (kMESF span), kMESF (no concentration beside the values) | shares compounds with GRK2 aptamer HTS;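 active means compounds whose bead fluorescence drops by more than 37 kMESF across the dose range, marking them as dye quenchers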
# FAM quench CP1 – aptamer fluorescence quenching in GRK2 counter-screen; Carboxyfluorescein RNA aptamer on beads, flow cytometry quenching; active compounds read low; shares compounds with GRK2 aptamer HTS; 2,000 tested, under 10 active; fluorescence response (% of DMSO), % at 10 µM;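 active means compounds that quench the bead-bound fluorescent RNA probe, cutting fluorescence to under half of the solvent control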;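 further: counterscreen run without GRK2 so only probe quenching by compound is measured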
# GRK2 CP2 – GRK2 aptamer-displacing inhibitors, hit retest, confirmation, biochemical, cherry pick 2, bead flow cytometry; shares compounds with GRK2 aptamer HTS; AID 504782, 2011; inhibition of aptamer binding, % at 10 µM; bead-bound GRK2, FAM-aptamer displacement; 360 tested, under 10 active;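 active means inhibition of aptamer binding above 40%, about triple the noise seen with nonglowing compounds, on plates passing quality control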;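 further: negative values mostly come from compounds that fluoresce themselves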
# FAM quench CP2 – aptamer fluorescence quenching in GRK2 counter-screen; fluorescence response vs DMSO, % at 10 µM; 360 tested, under 10 active; shares compounds with GRK2 aptamer HTS; AID 588494; carboxyfluorescein RNA aptamer beads, flow cytometry quenching; active compounds read low;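 active means response vs DMSO under 50%, meaning signal dropped by over half, treated as fluorescence quencher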;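 further: labelled aptamer on streptavidin beads without GRK2 as a quench counter-screen; 100% = bead fluorescence of DMSO wells and lower means quenching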
# * hit, by the source's call; nt = not tested or not shown.
SMILES,APOBEC3A inh,VLA-4 inh,GRK2 aptamer HTS,A3G deaminase,GRK2 CP1,FAM quench CP1,others
O=C(Cn1nc(CNc2ccc(Br)cc2)[n+]2c1CCCCC2)c1ccc([N+](=O)[O-])cc1,3,16,86*,2,-28,94,
O=C(O)c1c2c(nc3ccccc13)/C(=C/c1ccc(O)cc1)CC2,84,1,67*,59,50*,98,Aptamer quench 1=8.9
COC(=O)c1ccc(C(C(=O)NC2CCCCC2)N(Cc2ccccc2)C(=O)Cc2cccs2)cc1 (stereo not drawn),2,-2,3,0,nt,nt,
O=C(O)CNS(=O)(=O)c1ccc2c3c(cccc13)C(=O)N2,5,-13,78*,2,-1,100,
O=c1cnn([C@@H]2O[C@H](CO)[C@@H](O)[C@H]2O)c(=O)[nH]1,-3,-5,1,-7,nt,nt,
Cc1ccc(CNC(=O)CCS(=O)(=O)c2ccc3c(c2)NC(=O)C(C)S3)cc1 (stereo not drawn),-3,3,8,-5,nt,nt,GRK2 CP2=9;FAM quench CP2=102
C=CCSc1ncccc1C(=O)NCCc1ccc(Cl)cc1,7,1,0,-3,nt,nt,
CCN(CC)CCCN(C(=O)c1ccco1)c1nc(-c2ccc(C)cc2)cs1,2,22,59*,-6,-13,104,
Cc1cc(=O)[nH]c(SCc2cccc3ccccc23)n1,-4,-1,10,-7,-1,107,
CC(=O)c1cccc(NC(=O)c2cccc(NC(=O)c3ccco3)c2)c1,3,-7,6,0,nt,nt,
Cn1c(=O)[nH]c(=O)c2c1nc(SCCN1CCOCC1)n2Cc1ccccc1,-4,14,89*,-1,-2,104,
CC(C)c1ccc(OCC(=O)NN2C(=O)c3ccccc3C2=O)c(Br)c1,-2,20,3,-12,nt,nt,
CCN(CC)CCCN(C(=O)c1ccco1)c1nc(-c2ccc(Cl)cc2)cs1,2,-8,66*,-9,-15,99,
Cc1ccc(N2C(=O)[C@@H]3C(c4cccnc4)=NO[C@@H]3C2=O)c(C)c1,2,24,0,-4,nt,nt,
Cc1ccc(NC(=O)CNC(=O)C2CCCCC2)nc1,0,0,63*,-3,-1,105,
COc1ccc(/C=C/CN2CCN(CCc3ccccc3)C(CCO)C2)cc1 (stereo not drawn),2,6,90*,-10,-9,100,
Cn1c(SCC(=O)Nc2ccc(NC(=O)c3ccccc3)cc2)nnc1-c1ccncc1,0,-2,62*,-7,-2,99,
CC1=C(C(=O)OC(C)C)C(c2cccs2)n2ncnc2N1 (stereo not drawn),0,9,85*,2,0,100,
CCN(CC(=O)Nc1c(F)cccc1F)C(=O)c1cc2ccccc2oc1=O,2,-3,100*,-5,1,103,
[O-]/C(=C(\C(=S)Nc1ccc(Cl)cc1)[n+]1ccccc1)c1ccc(OC(F)F)cc1,0,2,53*,-7,1,105,
O=C(Oc1ccc(-c2csnn2)cc1)c1cccs1,-5,15,0,-6,nt,nt,
N#CCc1ccc(OC(=O)c2cccnc2Cl)cc1,4,15,1,0,nt,nt,
CCC(C)(C)NC(=O)C(c1ccccn1)N(C(=O)c1csnn1)C1CCCCC1 (stereo not drawn),-1,12,0,-8,nt,nt,
CN(CC(=O)Nc1ccc(F)c(F)c1F)C(=O)C1CCCCC1,-3,6,2,-10,nt,nt,
C[C@H](CO)N1C[C@H](C)[C@@H](CN(C)C(=O)NC2CCCCC2)Oc2ccc(NS(=O)(=O)c3ccc(F)cc3)cc2C1=O,5,-4,2,0,nt,nt,
SMILES,APOBEC3A inh,VLA-4 inh,GRK2 aptamer HTS,A3G deaminase,GRK2 CP1,FAM quench CP1,others
CC(C)(CNC(=O)c1cc(-c2ccc(Cl)s2)nc2ccccc12)N1CCOCC1,-2,20,52*,-8,-4,101,
O=C(CCS(=O)(=O)Cc1ccc(Cl)cc1)NCCc1ccccc1,6,-3,0,1,nt,nt,
CC[C@H](C)[C@H](NC(=O)c1ccccc1)C(=O)NC(CC(=O)O)c1ccc(F)cc1 (stereo partly drawn),-4,-3,0,-9,nt,nt,
CCn1c(=N)n(CC(O)c2ccco2)c2ccccc21 (stereo not drawn),3,7,0,-1,nt,nt,
Nc1ccc2sc(N)nc2c1,0,-2,0,-3,nt,nt,
O=C(CCS(=O)(=O)c1ccccc1)Nc1ccc(Cl)cn1,20,3,14,2,9,105,
CCO[C@@H]1OC(C(=O)Nc2ccccc2)=C[C@H](c2ccccc2)[C@H]1CCCO,0,9,0,-6,nt,nt,
COC(=O)c1ccc(NC(=O)CSc2nc3[nH]ncc3c(=O)[nH]2)cc1,1,28,0,-3,nt,nt,
O=C(c1cccc(F)c1)N1CCc2ccccc21,-2,2,4,-5,nt,nt,
Cc1ccc(S(=O)(=O)NCCC(=O)Nc2nnc(C)s2)cc1,-8,5,100*,-8,3,102,
Cc1ccccc1S(=O)(=O)Cc1ccc(C(=O)NC(C)c2ccccc2)o1 (stereo not drawn),-3,15,0,-3,nt,nt,
Cc1nn(C)c(C)c1C(C)NC(=O)c1cc(COc2cncc(Cl)c2)on1 (stereo not drawn),0,16,83*,-1,3,97,
CC(NC(=O)COc1ccc(Oc2ccccc2)cc1)C(=O)O (stereo not drawn),1,8,52*,0,-3,108,
c1ccc(C[C@H]2CN=C(Nc3ccccc3)N2CCC2CCCC2)cc1,1,33,68*,18,-4,99,
O=c1c(O)cccc2cc(O)c(O)c(O)c12,96,5,100*,88,30,91,
